Screening results: PubChem, several laboratories
ZTA counter – ZTA (EBV) inhibition in EBNA-1 counter-screen. P03206. ZTA-DNA binding, fluorescence polarization. inhibition, % at 11 µM. 320,000 compounds, 0.15% hits. AID 2234; in the data active = inhibition above about 33%
Target sequence (P03206 whole entry, looked up): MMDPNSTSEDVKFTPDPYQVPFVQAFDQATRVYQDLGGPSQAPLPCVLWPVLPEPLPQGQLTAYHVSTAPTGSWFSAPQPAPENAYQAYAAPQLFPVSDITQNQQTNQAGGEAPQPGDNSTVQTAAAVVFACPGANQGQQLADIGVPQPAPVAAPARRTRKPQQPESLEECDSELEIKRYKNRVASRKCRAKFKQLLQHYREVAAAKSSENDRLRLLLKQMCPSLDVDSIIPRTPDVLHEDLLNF
eLon inh – E. coli protease La inhibition; P0A9M0; purified E. coli Lon protease, fluorescence polarization; inhibition, % at 7.94 µM; 360,000 compounds, 0.42% hits; in the data active = inhibition above about 13%, passing the limit was not always enough;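 also: 0% = enzyme with probe and DMSO and 100% = no enzyme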
Keap1 Nrf2 FP – inhibitors of human Keap1-Nrf2 protein-protein interaction | 340,000 compounds, 0.15% hits | Keap1 Kelch-Nrf2 peptide fluorescence polarization, 1536-well | Q14145 | inhibition, % at 9.4 µM; in the data active = inhibition above about 12%;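 also: human Keap1 Kelch domain with fluorescein labeled Nrf2 9mer peptide probe; 0% = neutral control wells and 100% = peptide positive control; higher means more block of Keap1 binding to Nrf2 peptide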
LANA DNA inh – KSHV C-LANA DNA binding inhibition; MBP-C-LANA/FAM-LBS DNA binding, fluorescence polarization; inhibition, % at 9 µM; 340,000 compounds, 0.078% hits; AID 504423;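 active = highest replicate inhibition at or above 60% at 9 µM, even if other replicates fall short; inactive = all replicates below 60% inhibition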;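 also: 0% = neutral control wells and 100% = 4 µM acridine orange control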
EBNA-1 inh – blocks EBNA-1 binding to DNA. inhibition, % at 14.8 µM. 300,000 compounds, 0.34% hits. EBNA-1 DNA binding, fluorescence polarization. AID 1950; in the data active = inhibition above about 28%
EBNA-1 confirm – EBNA-1 (EBV) inhibition, confirmation; shares compounds with EBNA-1 inh; Recombinant EBNA-1 DBD, Cy5-DNA fluorescence polarization; inhibition, % at 14.8 µM; 830 compounds, 35% hits;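 active = mean inhibition across replicates above a set limit taken from the earlier primary screen, cut at about 28% in these data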;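 also: plate controls were EBNA-1 protein with DMSO for no effect and wells lacking EBNA-1 for full effect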
ZTA counter trip – ZTA (EBV) inhibition, triplicate counter-screen; shares compounds with EBNA-1 inh; Zta-ZRE DNA binding, Cy5 fluorescence polarization; inhibition, % at 11.1 µM; 830 tested, under 10 active; AID 2328;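 active = mean inhibition over triplicates above a set limit taken from the primary EBNA-1 screen, cut at about 37% in these data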;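 also: purified full length Zta protein with Cy5 labeled ZRE DNA probe; 0% = Zta with DMSO and 100% = wells lacking Zta protein; inhibitors lower polarization by freeing the labeled DNA probe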
Active calls of the source: *; . = no result given. An excerpt weighted towards active compounds, which were near 0.85% of everything screened.

SMILES	ZTA counter	eLon inh	Keap1 Nrf2 FP	LANA DNA inh	EBNA-1 inh	EBNA-1 confirm	ZTA counter trip
Cc1ccc(NC(=S)N/N=C/c2c(C)nn(-c3ccccc3)c2N2CCCC2)cc1	0	8	3	1	39*	-3	-7
CC1(C(=O)NCc2ccc(C(F)(F)F)cc2)CCN1Cc1ccc(-c2ccccc2)o1 (centres undefined)	.	-11	.	.	.	.	.
C[C@H](CO)N1C[C@H](C)[C@@H](CN(C)C(=O)NC2CCCCC2)Oc2ccc(NS(=O)(=O)c3cn(C)cn3)cc2C1=O	.	-3	2	0	.	.	.
Cc1cc(C(=O)CSc2nnc(-c3ccccc3)n2C)c(C)n1C	6	5	-1	-1	10	.	.
O=C(NCCC1=CCCCC1)C1CCC(CNc2nc(=S)[nH]c3ccccc23)CC1 (centres undefined)	8	2	1	2	32*	24	-4
Cc1cc(C)nc(N2CCCC(C(=O)Nc3cccc(Cl)c3)C2)n1 (centres undefined)	3	1	-7	0	1	.	.
Cc1cccc(NC(=O)/C(C#N)=C/c2cn(CC(=O)NCc3ccco3)c3ccccc23)c1C	1	-14	-5	0	35*	30*	-1
N#Cc1ccc(NC(=O)COC(=O)C2Cc3ccccc3CN2C(=O)c2ccccc2)cc1 (centres undefined)	-18	-4	-4	1	33*	6	-1
Cc1cc(C)nc(OC(C(=O)O)C(OCCc2ccccc2)(c2ccccc2)c2ccccc2)n1 (centres undefined)	2	-3	-3	0	28*	2	6
CN(CC(=O)Nc1ccc(Cl)cc1)CC(=O)N1CCc2ccccc21	.	-12	.	.	.	.	.
COc1ccc(OC)c(CCNC(=O)CCCc2nnc3n(C)c(=O)c4sccc4n23)c1	15	-7	-3	0	2	.	.
Cc1ccc2nc(NC(=O)c3ccc(N4C(=O)CCC4=O)cc3)sc2c1	2	-4	-1	1	35*	.	.
CC(=O)Nc1ccccc1-c1ccc(C)o1	16	1	-2	0	3	.	.
NC(=O)c1ccc(NC(=O)COC(=O)/C=C/c2ccc3c(c2)OCO3)cc1	15	-5	6	1	32*	2	-9
O=C(COC(=O)C1CCN(S(=O)(=O)c2cccs2)CC1)c1cc2ccccc2o1	-18	-3	-1	-2	-4	.	.
COc1cccc(N2CCN(S(=O)(=O)c3ccc(-c4cnc(C5CC5)o4)cc3)CC2)c1	-5	-8	0	1	91*	84*	2
C=CCn1c(SCC(=O)NC(=O)NCc2ccco2)nc2sc(C)c(C)c2c1=O	9	0	-5	0	47*	32*	2
CCN(CC)S(=O)(=O)c1ccc(N2CCOCC2)c(NC(=O)c2ccc(=O)[nH]c2)c1	.	-8	0	0	.	.	.
CC(=O)Nc1c2c(nn1-c1ccc(C)cc1)CSC2	5	11	-9	2	0	.	.
FC(F)(F)c1ccccc1C1=CC(c2ccccc2)n2ncnc2N1 (centres undefined)	0	-11	1	2	-5	.	.
CC(=O)Nc1ccc(NC(=O)C(C)OC(=O)c2oc3ccccc3c2C)cc1 (centres undefined)	-27	-7	0	0	80*	118*	5
Cc1ccc2nc(-c3ccc(NC(=O)COC(=O)c4ccco4)cc3)sc2c1	19	12	4	0	21	.	.
Cc1csc2ncnc(N3CCN(C(=S)Nc4ccc(C(F)(F)F)cc4)CC3)c12	-5	-1	2	-1	47*	-1	-1
Nc1nnc(SCC(=O)Nc2cc(C(F)(F)F)ccc2N2CCOCC2)s1	3	5	-3	-1	8	.	.
Cc1ccccc1C(=O)NC(C)C1CC2CCC1C2 (centres undefined)	9	1	-5	-1	-2	.	.
SMILES	ZTA counter	eLon inh	Keap1 Nrf2 FP	LANA DNA inh	EBNA-1 inh	EBNA-1 confirm	ZTA counter trip
COc1ccc(C(CNC(=O)c2c(C)nn(Cc3ccc(C)cc3)c2Cl)N2CCOCC2)cc1 (centres undefined)	-3	14	2	1	.	.	.
Cc1cccc(C)c1NC(=O)COC(=O)C1Cc2ccccc2CN1C(=O)c1ccccc1 (centres undefined)	4	2	-2	-1	10	.	.
O=C(CCCN1C(=O)/C(=C/c2ccco2)SC1=S)Nc1ccccc1C(=O)O	23	-8	-3	66*	5	.	.
Cc1noc(C)c1-c1nc(CSc2ccccc2)no1	7	-8	-2	91*	-10	.	.
O=C(N/C(=C\c1ccc(Br)cc1)c1nc2ccccc2[nH]1)c1ccco1	9	-4	-6	0	49*	33*	2
COc1ccc(C(=O)CC(=O)C(=O)Nc2ccccc2Cl)cc1	6	-6	-6	-1	-2	.	.
COc1ccc(/C=C2/NC(=O)N(CC(=O)Nc3cccc(C)c3)C2=O)cc1O	0	2	-4	-1	56*	76*	-1
CCN(CC(=O)Nc1c(F)cccc1F)C(=O)CNC(=O)c1cccc(C)c1	11	8	-2	-2	6	.	.
CC(C(=O)Nc1ccc(O)cc1C(=O)O)N1C(=O)/C(=C\c2cccs2)SC1=S (centres undefined)	17	0	-4	3	4	.	.
O=C(NC(=S)NCc1nc2ccccc2[nH]1)c1ccc(F)cc1	20	-6	-8	-2	33*	-13	-12
CNC(=O)c1ccc(NC(=O)CC23CC4CC(CC(C4)C2)C3)cc1	5	6	-2	0	-18	.	.
COc1ccc(-c2cc(C(=O)Nc3cnn(Cc4ccccc4C)c3)no2)cc1OC	1	4	-5	-1	36*	23	10
CCOC(=O)C1(CC2CC2)CCN(C(=O)c2cc(C3CC3)nc3ccccc23)CC1	-11	-15	0	-3	-2	.	.
Cc1ccc(C(=O)N/C(=C\c2ccc(-c3ccccc3[N+](=O)[O-])o2)C(=O)NCCN(C)C)cc1	-7	2	5	10	-6	.	.
CCn1c(SCC(=O)Nc2ccc(C(C)=O)cc2)nc2c([nH]c3ccccc32)c1=O	-5	-3	-4	-1	39*	-6	3
CCOc1ccc(NC(=O)c2ccc(C#CC(C)(C)O)cc2)cc1	9	1	1	-1	30*	12	1
N#C/C(=C\c1cn(Cc2ccccc2C#N)c2ccccc12)C(=O)NCc1cccs1	-14	.	.	.	31*	2	-8
CCOP(=O)(c1ccccc1)C(O)c1ccc(F)cc1 (centres undefined)	1	-13	2	3	103*	9	11
CC(C)C(=O)Nc1cccc(C(=O)OCC(=O)c2ccc(Cl)cc2Cl)c1	4	0	-2	-1	41*	79*	8
C=C(C)C(=O)Nc1cccc(C2=NOC3(C2)C[C@@H](C(N)=O)N(C(=O)/C(C)=C/C)C3)c1 (some centres undefined)	20	0	-1	85*	3	.	.
